# Data as given in PubChem BioAssay (NCI).
# The panel holds about 83,000 compounds, 20% with a hit somewhere; the sample as a whole holds those more often.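 Single-concentration screen, 48 h exposure, 96-well plates. Endpoint: percent growth. Below 10 = active.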 Values without a mark were called inactive. Calls of active or inactive are those of the source.
# System: U251 CNS
# Assay: NCI-60 one-dose screen, 48 h (100 = growth as untreated, 0 = no growth, -100 = all killed)
# Conditions: 10 µM unless noted
# Procedure: Growth inhibition of the U251 human tumor cell line is measured as a screen for anti-cancer activity. Cells are grown in 96 well plates and exposed to the test compound for 48 hours. Compounds are tested at a single concentration, which is 10^-5 M for most compounds. The reported endpoint is percent growth (GI% or GIPRCNT), where numbers from 0 - 100% represent growth inhibition, and numbers from -100% - 0 represent cell death. For example, a value of 40 represents 60% growth inhibition. A value of 0 means no net growth occurred over the course of the experiment. A value of -40 indicates 40% of cells at the beginning of the experiment died by the end of the experiment. A value of -100 means all cells are dead at the end of the experiment.
# NCI-60 Human Tumor Cell Lines Screen was performed using the standard one-dose NCI protocol, which is described in more detail at https://dtp.cancer.gov/discovery_development/nci-60/default.htm.
# Compounds with GIPRCNT values below 10 were considered active. Activity score was based on GIPRCNT using the following formula: […]
# Score is 0 for GIPRCNT values of 100 or above, 50 for GIPRCNT values of 0, and 100 for GIPRCNT values of -100.
row,Compound,growth
1,CN(C)P1(N(C)C)=NP(N(C)C)(N(C)C)=NP(N(C)C)(N(C)C)=N1,97.9%
2,Cc1cc(N(CCCl)CCCl)ccc1C=Nc1ccc2ccccc2c1,63%
3,FC(F)=C(F)c1ccccc1,103%
4,CCC(CO)NC1CCCCC1 (stereo not given),55.1%
5,COc1cc(N(CCCl)CCCl)ccc1C=Nc1ccccc1C(=O)O,95.8%
6,CCC(C)(C)O,108%
7,CC1COC(=O)C1 (stereo not given),102%
8,C[C@@H]1CC[C@@H]2[C@@H]1[C@H](OC(=O)/C=C/C1CCCCC1)[C@]1(C3CCCCC3)C[C@@H](OC(=O)CO)[C@@]2(C)O1,60.2%
9,C[As](=O)(O)c1ccc(C(=O)O)cc1,89.5%
10,CCCCCCCCCCOc1ccc(C(=O)Oc2ccc(CSP3(=O)OCC4OC(n5ccc(=O)[nH]c5=O)C(F)C4OP(=O)(O)OCC4OC(n5cnc6c(N)ncnc65)C(F)C4O3)cc2)cc1 (stereo not given),104%
11,CCN1CC2(CN(CC)C1=S)C(=O)NC(=O)NC2=O,97.7%
12,COc1ccc(OC)c(/C=C(/C)[N+](=O)[O-])c1,26.7%
13,Cc1ccc2oc(=O)c3c(c2c1)OC(N)=C(C#N)C3c1ccco1 (stereo not given),109%
14,C/C1=C/C(=O)O[C@@H]2C[C@@H](CC[C@H](C)/C=C\C=C\CC1)O[C@@](OCCc1ccccc1)([C@@H]1CSC(=O)N1)C2,16.4%
15,O=S(=O)(O)c1ccc(-c2ccc([As](=O)(O)O)cc2)cc1,95.6%
16,CC1(C)N=C(N)N=C(N)N1c1ccc(CNC(=O)Nc2ccc(S(=O)(=O)F)c(Cl)c2)c(Cl)c1,11.3%
17,CC(C)C1c2ccc(O)cc2Oc2nc(N)c(C#N)c(N)c21 (stereo not given),95.8%
18,CC12CCC3C(CC=C4CC(O)CCC43C)C1C/C(=C\N1CCOCC1)C2=O (stereo not given),100%
19,COc1cc[c]([Hg][Cl])cc1,-26% (active)
20,NC(=O)C(Br)CBr (stereo not given),26.9%

row,Compound,growth
1,NS(=O)(=O)c1nc[nH]c1[N+](=O)[O-],119%
2,C=CC(O)CN1CC1CC (stereo not given),93.8%
3,S=P(NC1CCCCC1)(N1CC1)N1CC1,101%
4,c1ccc([As]=[As]c2ccccc2)cc1 (stereo not given),-98.7% (active)
5,CNc1ccc(C(=O)CC(O)CCC(C)C2OC(=O)CC(O)CC(=O)CC(O)CC(O)CC(O)CC(O)CC3(O)CC(O)C(C(=O)OC)C(CC(O[C@@H]4O[C@H](C)[C@@H](O)[C@H](N)[C@@H]4O)/C=C/C=C/C=C/C=C/C=C/C=C/C=C/C2C)O3)cc1 (stereo not given in full),23.8%
6,Cc1ccc(C[As+](c2ccccc2)(c2ccccc2)c2ccccc2)cc1,10.9%
7,CCOc1cc(/C=N\Nc2nnc(C)n2N)c(C)cc1N(CCCl)CCCl,14.4%
8,CC(CC(C#N)(c1ccccc1)c1ccccc1)N1CCOCC1 (stereo not given),99.2%
9,CNC(=O)Oc1cccc(OC)c1,110%
10,COc1cc(CNCCc2ccc(Cl)cc2)cc(OC)c1O,58.5%
11,CC1(C)N=C(N)N=C(N)N1c1ccc(OCCCCNC(=O)Nc2cccc(S(=O)(=O)F)c2)c(Cl)c1,15.6%
12,CCC(C)/C=C(C)/C=C/C(=O)c1c(O)c(-c2ccc(O)cc2)c[nH]c1=O (stereo not given),40.9%
13,[Br][Pb]([c]1ccccc1)([c]1ccccc1)[c]1ccccc1,-100% (active)
14,COc1c(O)c2c3c(c1OC)-c1ccccc1CC3N(C)CC2 (stereo not given),99.1%
15,CC(C)(C)NCC(O)c1ccccc1Cl (stereo not given),10.2%
16,COc1cc(C2(C#N)CCN(C)CC2)cc(OC)c1OC,101%
17,[Cl][Hg][n]1cnc2c(Cl)c(Cl)c(Cl)cc21,78.2%
18,CCOC(=O)C1(c2ccccc2)CCN(CC(=O)c2ccc(NC(C)=O)cc2)CC1,99.2%
19,CN1C(=O)NC(=O)C(N=Nc2ccc(Cl)cc2)C1=O (stereo not given),108%
20,Nc1nc(N)c(-c2ccc(Cl)c(Cl)c2)c(/C=C/c2ccc(S(=O)(=O)F)cc2)n1,89.1%
